For 40 compounds, outcome and AC50 results are on record in PubChem BioAssay (EPA / NIEHS).

SMILES strings stand for the structures. Active and inactive are the calls of the source. The calls were made as follows: active = hit-call score of the fitted dose curve at least 0.9, where 1 is the maximum; inconclusive = response in the unintended direction; inactive = score below 0.9.

Estrogen receptor beta (Homo sapiens), sequence (Q92731 whole entry, looked up, the tested form may be a part): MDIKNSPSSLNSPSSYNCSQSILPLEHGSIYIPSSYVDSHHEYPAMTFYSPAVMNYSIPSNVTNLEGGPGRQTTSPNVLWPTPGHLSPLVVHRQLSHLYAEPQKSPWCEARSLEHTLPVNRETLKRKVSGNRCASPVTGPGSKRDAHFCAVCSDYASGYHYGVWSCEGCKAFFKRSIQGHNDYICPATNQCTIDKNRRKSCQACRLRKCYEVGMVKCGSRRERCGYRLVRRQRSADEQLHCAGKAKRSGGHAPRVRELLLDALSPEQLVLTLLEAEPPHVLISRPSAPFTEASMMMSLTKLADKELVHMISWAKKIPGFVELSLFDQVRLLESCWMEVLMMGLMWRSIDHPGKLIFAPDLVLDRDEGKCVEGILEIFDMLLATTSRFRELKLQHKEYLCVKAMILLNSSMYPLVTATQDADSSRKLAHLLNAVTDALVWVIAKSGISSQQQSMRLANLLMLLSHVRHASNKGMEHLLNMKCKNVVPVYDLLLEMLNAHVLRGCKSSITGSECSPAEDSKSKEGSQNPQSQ

The target of this assay is Estrogen receptor beta (Homo sapiens) (UniProt Q92731). Description: OT_ER_ERbERb_1440: Odyssey Thera (OT) 24-hour HEK293T Protein-Complementation Assay for Estrogen Receptor-beta/-beta Homodimer (AID 2283380).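 Also: scored as signal increase over DMSO baseline for both agonists and antagonists.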 On the procedure:
OT_ER_ERbERb_1440 is a cell-based assay that uses HEK293T, a human kidney cell line, with measurements taken at 24 hours after chemical dosing in a 384-well plate.OT_ER_ERbERb_1440 is one of one assay component(s) measured or calculated from the OT_ER_ERbERb_1440 assay. It is designed to make measurements of protein fragment complementation, a form of binding reporter, as detected with fluorescence intensity signals by Protein-fragment Complementation technology.Data from the assay component OT_ER_ERbERb_1440 was analyzed into 1 assay endpoint. This assay endpoint, OT_ER_ERbERb_1440, was analyzed in the positive analysis fitting direction relative to DMSO as the negative control and baseline of activity. Using a type of binding reporter, measures of receptor for gain-of-signal activity can be used to understand the binding at the pathway-level as they relate to the gene ESR2. Furthermore, this assay endpoint can be referred to as a primary readout, because the performed assay has only produced 1 assay endpoint. To generalize the intended target to other relatable targets, this assay endpoint is annotated to the nuclear receptor intended target family, where the subfamily is steroidal.
Protein-fragment complementation assay, or PCA, is a method for the identification and quantification of protein-protein interactions. In the PCA, the proteins of interest ("bait" and "prey") are each covalently linked to fragments of a third protein (e.g. DHFR, which acts as a "reporter"). Interaction between the bait and the prey proteins brings the fragments of the reporter protein in close proximity to allow them to form a functional reporter protein whose activity can be measured. The OT ER beta / ER beta assay is a homodimer PCA of the ligand binding domain (LBD; amino acids 310-547) of human ER beta stably expressed in HEK293T cells. […] Cells are fixed in 4 percent formaldehyde and stained with Draq5 (BioStatus) to identify cells prior to signal detection. Fluorescent signal in the basal state of the assay is very low and is primarily punctuate and cytoplasmic. Modulation of this assay is quantified as an increase in mean fluorescence intensity in the nucleus (for agonists) or in the nucleus and cytoplasm (antagonists) relative to vehicle controls, and can be quantified on a high content imaging device or a laser scanning cytometer. The latter instrument is favored for this assay because of the rapid mode of data acquisition, the ability to acquire data from the entire cell population in a well (as opposed to a fraction of the well on the high content devices) and the larger dynamic range typically achieved with this instrument. To assess sensitivity of the ER beta/ER beta LBD assay to ligand, cells were treated with the ER agonist 17- beta-estradiol (E2) in 10-point concentration- response format for 24 hours and monitored response on a laser scanning plate cytometer (Acumen eX3; TTP Lab Tech).
As for `Oc1c(Br)cc(Br)cc1Br`, the result was inactive.

In the case of `COCCl`, the call was inactive.

Turning to `O=C(O)COc1cc(Cl)c(Cl)cc1Cl`, the compound was classed as inactive.

For `O=C(O)COc1ccc(Cl)cc1`, the call was inactive.

As for `CC(C)=CC1C(C(=O)OCc2cccc(Oc3ccccc3)c2)C1(C)C` (stereo not given), the call was inactive.

On to `CN(C)C(=S)S`, for which the call was inactive.

Regarding `Clc1cccc(Cl)c1`, the outcome was inactive.

Regarding `COc1nn(C(=O)NS(=O)(=O)c2ccccc2OC(F)(F)F)c(=O)n1C`, the result was inactive.

`O=C(N[C@H]1CN2CCC1CC2)c1ccc2c(c1)OCCO2`: the compound was classed as inactive.

Turning to `Nc1ncn[nH]1`, the outcome was inactive.

Turning to `O=[N+]([O-])c1ccccc1O`, the compound was called inactive.

Take `Cc1cc(C)cc(C)c1`: the result was inactive.

For the compound `O=S1(=O)OC(c2cc(Br)c(O)c(Br)c2)(c2cc(Br)c(O)c(Br)c2)c2ccccc21`, the result was inactive.

In the case of `Cc1cc(Cl)ccc1O`, the half-maximal activity concentration (AC50) is 63.8 µM (active).

On to `CCOCn1c(-c2ccc(Cl)cc2)c(C#N)c(Br)c1C(F)(F)F`, for which the AC50 was 12.6 µM (active).

Consider `CCN(CCO)CCO`, for which the compound was called inactive.

For `Cc1cc(Cl)ccc1OC(C)C(=O)O` (stereo not given), the result was inactive.

In the case of `CCCCCCCCCCCCN(C)C`, the compound was classed as inactive.

Consider `N#CCCC(Br)(C#N)CBr` (stereo not given), for which the AC50 is 11.9 µM (active).

Regarding `Cc1cc(Cl)ccc1OCCCC(=O)O`, the compound was called inactive.

`CC(O)(CS(=O)(=O)c1ccc(F)cc1)C(=O)Nc1ccc(C#N)c(C(F)(F)F)c1` (stereo not given): the AC50 is 1.75 µM (active).

Regarding `N#CCC#N`, the call was inactive.

Regarding `CN(N=O)C(N)=O`, the call was inactive.

`CCOc1ccc(N)cc1`: the outcome was inactive.

As to `O=C(NC(=O)c1c(F)cccc1F)Nc1cc(Cl)c(OC(F)(F)C(F)C(F)(F)F)cc1Cl` (stereo not given), the compound was classed as inactive.

For `CCCSP(=S)(OCC)Oc1ccc(SC)cc1` (stereo not given), the result was inactive.

Take `CCOP(=S)(OCC)O/N=C(\C#N)c1ccccc1`: the AC50 is 50 µM (active).

As for `COC(=O)Nc1cccc(OC(=O)Nc2cccc(C)c2)c1`, the call was inactive.

For `O=C(CBr)c1ccc(O)cc1`, the compound was classed as inactive.

Regarding `CC(C)(C)c1ccccc1O`, the result was inactive.

Turning to `Oc1cc(Cl)c(Cl)cc1Cl`, the AC50 was 75.1 µM (active).

Take `Oc1c(Cl)cc(Cl)cc1Cl`: the compound was classed as inactive.

For the compound `O=C(NC(=O)c1c(F)cccc1F)Nc1ccc(Cl)cc1`, the result was inactive.

For the compound `CCC[CH2][Sn]([Cl])([Cl])[CH2]CCC`, the result was inactive.

Take `CC(C)N(C(=O)CCl)c1ccccc1`: the compound was called inactive.

As to `N#Cc1cccnc1`, the call was inactive.

Regarding `CNC(=O)O/N=C/C(C)(C)S(C)(=O)=O`, the call was inactive.

On to `O=CCCl`, for which the compound was classed as inactive.

Take `Nc1ccc(N)cc1`: the AC50 is 12.4 µM (active).

Take `O=C(CCl)Nc1ccccc1`: the outcome was inactive.

Usually AC50 stands for the midpoint of the concentration-response curve, whichever way the signal moves.
